# Screening results: PubChem, National Center for Advancing Translational Sciences (NCATS)
# Compounds with a hit are over-represented: about 6.2% of the library has one in this group of screens.
# MARV entry inh – inhibitors of Marburg virus binding or cell entry | 300,000 tested, 1.8% active | Marburg virus pseudotyped entry inhibition, cell reporter | AID 540276 | Potency, µM (highest dose often 37.8 µM), without a hit: at the top dose activity change, negative = inhibition, actives largely listed as inhibitors; calls by dose curve; tested in HEK293 cells; further: potency means the concentration at half of the fitted maximal effect
# FMDV antiviral – foot and mouth disease virus antiviral activity; FMDV antiviral cell-based qHTS; Potency, µM (titrated, usually from 57.9 µM), without a hit: top-dose activity change, negative = inhibition, actives largely listed as inhibitors; 410,000 tested, 1.2% active; calls by dose curve; tested in HEK293T cells; further: read-out not given here; potency means the concentration at half of the fitted maximal effect; nearly all actives have a fitted effect of over 45% in size
# HCMV inh – inhibitors of human cytomegalovirus; AID 1259415; activity change, negative = inhibition, % at 57.5 µM; 410,000 tested, 4.5% active; HFF cells, HCMV-luciferase reporter, 72 h; hits give low values; in the data active means activity change below about -60%; inconclusive means no clear call, values can overlap the other calls; inactive means above about -39%
#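 Steps: HFFs plated, 16 h 37C; compounds added; HCMV-luciferase added to MOI 1 PFU/cell; 72 h 37C; OneGlo reagent, 5 min room temperature; luminescence read, normalized to controls.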
# Lassa entry inh – inhibitors of Lassa virus binding or cell entry; Lassa virus pseudotype entry inhibition, cell reporter; 300,000 tested, 1.2% active; AID 540256; Potency, µM (top dose mostly 37.9 µM), for the others: at the top dose activity change, negative = inhibition, usual class: inhibitors; calls by dose curve; tested in HEK293 cells; further: potency means the concentration at half of the fitted maximal effect; nearly all actives have a fitted effect of over 50% in size
# Active calls of the source: *; ? = inconclusive; · = not tested or not shown; ! = not active in a repeat; [ ] = remark or other dose. On the % scale 0 is the no-effect control and ±100 the full control effect.
SMILES,MARV entry inh,FMDV antiviral,HCMV inh,Lassa entry inh
O=C(CN(Cc1ccc(F)cc1)C(=O)c1csnn1)NCc1ccc2c(c1)OCO2,-17%[46.1 µM],1%,-11,·
O=C(/C=C/c1ccccc1)c1ccc(NC2=NCCCS2)cc1,?,-47%,10,-2%
O=C(c1ccc(Cl)cc1)N(Cc1ccco1)Cc1ccco1,0%[46.1 µM],12%,-14,11%[46.1 µM]
COc1ccc(C(O)c2ncc(-c3ccccc3)[nH]2)cc1 (stereo unspecified),·,0%,28,·
Cc1cccc(NC(=O)Cn2cc(S(=O)(=O)N3CCCC3)c(S(=O)(=O)N3CCCC3)c2)c1C,·,-4%,-11,11%[46.1 µM]
c1ccc(CCNc2nc(-c3ccccc3)cs2)cc1,·,·,48,·
Cn1cccc1-c1cc(C(=O)N/N=C/c2cc(Br)ccc2O)[nH]n1,?,-13%,-95*,?
CCOC(=O)C1=C(Cc2ccc(Cl)cc2)C(=O)c2ccccc2C1=O,?,?,·,23µM*
Cc1ccc(OCc2cc(C(=O)N(C)Cc3cnn(-c4ccccc4C)c3)no2)cn1,?,0%,-26,7.9µM*
Cc1ccc(N(NC(=O)C(O)(c2ccccc2)c2ccccc2)C(=O)CCl)cc1,13µM*,8.9µM*,-99*,?
OCCN1CCN(c2cc(-c3ccccc3)c3ccccc3n2)CC1,?,?,-63*,-6%
Cc1ccc(C)c2nc3sc(C(=O)N4CCOCC4)c(N)c3cc12,?,35%,-39,-16%[46.1 µM]
Cc1cc(NC(=O)COC(=O)c2ccccc2NCCO)no1,15%,21%,-11,30%
O=[N+]([O-])c1ccc(C[n+]2ccc(Cc3ccccc3)cc2)cc1,-5%,-28%,-74*,-22%
Cn1cccc1C(=O)OCC(=O)Nc1ccc2c(c1)OCCO2,6.3µM*,-28%,132,7.1µM*
CCOc1ccc(/C=N/Nc2cc(N3CCOCC3)ncn2)c(O)c1,·,?,24,·
CN(C)[C@@H]1CC[C@@]23CCCN2C(=O)CCC[C@H]3[C@H]1Cc1ccccc1,·,·,2,·
CCOC(=O)c1c(NC(=O)/C=C/C(=O)O)sc(C)c1-c1ccc(F)cc1,-26%[46.1 µM],32µM*,-11,-22%
CC(=O)Nc1ccc(C(=O)NCC2CCCCC2)cc1,·,21%,·,·
O=C(NNc1nc2c(F)cccc2s1)c1ccccc1,·,8%,-39,·
CCCCCCN(C(=O)CCl)c1ccccc1,·,20µM*,-100*,·
O=C1C=CC2(C=C1)O[C@H](Cc1ccccc1)[C@@H](Cc1ccccc1)O2,2.8µM*,4µM*,-99*,7.1µM*
COc1ccc(-n2c(=O)c(-c3ccc(F)cc3)nc3cncnc32)cc1,·,2%,·,·
O=C(NCc1ccccc1)[C@@H]1C[C@H]1[C@@H](NP(=O)(c1ccccc1)c1ccccc1)c1ccccc1,?,27%,-34,1.8µM*
COC(=O)Cc1ccc(NC(=S)N2CCN(c3cc(Cl)ccc3C)CC2)cc1,?,?,-70*,-25%
SMILES,MARV entry inh,FMDV antiviral,HCMV inh,Lassa entry inh
COc1ccc(CCNC(c2ccc(F)cc2)c2nnc(-c3ccccc3Cl)o2)cc1OC (stereo unspecified),13µM*,?,-9,-28%[46.1 µM]
O=C(CCS(=O)(=O)c1ccccc1)N(Cc1cccnc1)c1nc2c(Cl)cccc2s1,·,-9%,80,-16%[46.1 µM]
CCn1c(SCC(=O)Nc2ccc(F)cc2)nc2ccccc2c1=O,·,10%,-69*,·
O=C(COC(=O)C1=COCCO1)NCc1ccc(Cl)cc1Cl,·,-10%,-61*,·
CCOc1ccc2c(c1)c(=O)c(C(=O)c1ccc3c(c1)OCO3)cn2Cc1cccc(F)c1,?,-17%,-5,-17%[46.1 µM]
COc1ccc(N2CCN(c3oc(Cc4ccccc4)nc3C#N)CC2)cc1,?,?,-34,5.2µM*
Cc1ccc(C2C3=C(CC(C)(C)CC3=O)N=C3c4ccccc4C(=O)C32)cc1 (stereo unspecified),?,?,-68*,?
CCOc1cc(/C=C\c2[nH]c(=O)[nH]c(=O)c2[N+](=O)[O-])ccc1OC(C)CC (stereo unspecified),-28%,8.9µM*,-97*,-28%
Cc1cc(Nc2ccc(F)cc2)n2c(nc3ccccc32)c1C#N,1%[46.1 µM],?,-25,1%[46.1 µM]
O=C(NCC(c1ccco1)N1CCCCC1)c1ccc(COc2ccc(Cl)cc2)cc1 (stereo unspecified),?,-23%,-33,10µM*
CCOc1ccc(CNS(=O)(=O)c2ccc3c(c2)CC(C)N3C(C)=O)cc1OC (stereo unspecified),·,?,-25,-5%[46.1 µM]
c1nc(N2CCOCC2)c2c3c(sc2n1)CCCC3,4%,?,-65*,0%
COc1ccc(-c2cc3nc(CCl)[nH]c(=O)c3s2)cc1,?,14µM*,69,?
COc1ccc(NC(=O)OC[C@@H]2CSCCS(=O)(=O)N2)cc1,·,·,-8,?
O=C(c1ccc(F)cc1)N1CCC(C(=O)N2CCN(Cc3ccc4c(c3)OCO4)CC2)CC1,-2%,-24%,-1,8%
COc1ccc(C(=O)N2CCCC(C)(C(=O)NS(=O)(=O)C3CC3)C2)cc1 (stereo unspecified),·,-18%,2,·
CC(NCc1ccccc1O)C12CC3CC(CC(C3)C1)C2 (stereo unspecified),·,?,-87*,·
Cc1c(C(=O)N2CCCC2)sc2ncnc(NCCc3ccccn3)c12,·,-4%,·,·
c1ccn(-c2ncnc3sc4c(c23)CCCC4)c1,28%,?,?,-2%
Cc1ccnn1CC(=O)N1CCOc2c(cc(-c3ncc(C(F)(F)F)cc3Cl)cc2OCC2CCCO2)C1 (stereo unspecified),·,6%,·,·
CC(C)[C@@H]1CC[C@@H](C)C[C@@H]1P(=O)(c1ccccc1)c1ccccc1,-30%,·,·,8%
COC(=O)C1=C(c2ccc(-c3ccccc3)c(F)c2)C[C@@H]2CC[C@H]1N2C(=O)NCc1cc(C)oc1C(F)(F)F,·,0%,-8,·
O=C1/C(=C/c2ccccc2Cl)N2CCC1CC2,·,-6%,-67*,·
O=C(COC(=O)/C=C/c1ccc(F)cc1)NCc1ccc2c(c1)OCO2,9%[46.1 µM],-8%,?,25%[46.1 µM]
O=C(c1cccs1)N1CCC(C(=O)N2CCN(Cc3ccc4c(c3)OCO4)CC2)CC1,?,?,?,-3%
COc1ccc(CN2Cc3cnnn3-c3ccccc3C2C#N)cc1 (stereo unspecified),·,25µM*,-110*,·
CC(C)(C)OC(=O)CNC(=O)c1[nH]cnc1C(=O)NCCCCCNC(=O)OC(C)(C)C,·,16µM*,-5,·
COc1cc(OC)cc(C(=O)Nc2nnc3n2CCS3)c1,·,-7%,-15,-21%[46.1 µM]
O=C(CSc1nnc(NC(=O)c2cccc(Br)c2)s1)NCC1CCCO1 (stereo unspecified),-7%,28%,-98*,-15%
Cc1ccc(C2=NN(C(=O)CCl)C(c3ccco3)C2)o1 (stereo unspecified),?,?,-100*,14%
